Measurements from PubChem BioAssay (NCI).
“And” between values parts separate entries of the source, which are not always exact repeats. Equal entries are not always repeated. About 79,000 compounds went through this panel and 15% of them were active in at least one assay; those are over-represented in the sample as a whole. Unmarked numbers belong to inactive results. The source made the active and inactive calls. Cut-off read from the data, not from the text of the source: active = growth inhibition above about 70%; inactive = the rest.

How the values were obtained:
[1] = NCI Yeast Anticancer Drug Screen. Data for the rad50 strain (AID 155);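 note: 0% = growth of vehicle-only cultures of the same strain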; conditions: S. cerevisiae rad50 strain growth inhibition, active compounds read high; at 50.0 µM unless noted
In short: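 Readout: growth inhibition relative to vehicle-treated cultures. Compound exposure was carried out in a genetically defined yeast strain deficient in DNA damage repair.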

[2] = NCI Yeast Anticancer Drug Screen. Data for the mec2-1 strain (AID 157); conditions: S. cerevisiae mec2-1 strain, active compounds read high; at 50.0 µM unless noted
In short: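 Using mec2-1 yeast: add compound, measure growth, express inhibition versus vehicle-treated cultures.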

[3] = NCI Yeast Anticancer Drug Screen. Data for the sgs1 mgt1 strain (AID 161);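 note: 0% = growth of cultures given vehicle only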; conditions: S. cerevisiae sgs1 mgt1 strain, active compounds read high; at 50.0 µM unless noted
In short: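 Compounds are added to genetically altered yeast, and growth is compared with cultures given vehicle alone to give percent inhibition.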

[4] = NCI Yeast Anticancer Drug Screen. Data for the cln2 rad14 strain (AID 165);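 note: 0% = growth equal to vehicle treated cultures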; conditions: S. cerevisiae cln2 rad14 strain, active compounds read high; at 50.0 µM unless noted
In short: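 Yeast strain cln2 rad14, bearing defects in cell cycle control and DNA repair, serves as the test system; values reflect growth inhibition compared with vehicle.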

[5] = NCI Yeast Anticancer Drug Screen. Data for the bub3 strain (AID 167); conditions: S. cerevisiae bub3 mutant strain, active compounds read high; at 50.0 µM unless noted
In short: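 Readout: yeast growth inhibition, expressed relative to vehicle-only wells. The test organism is a mutant strain from a panel with lesions in DNA repair or checkpoint genes.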

[6] = NCI Yeast Anticancer Drug Screen. Data for the mlh1 rad18 strain (AID 175); conditions: S. cerevisiae mlh1 rad18 strain growth inhibition, active compounds read high; at 50.0 µM unless noted
In short: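 Steps: expose repair-defective yeast to compound; measure growth; express inhibition against vehicle-treated controls.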

Structure (SMILES)	growth inhibition [1]	growth inhibition [2]	growth inhibition [3]	growth inhibition [4]	growth inhibition [5]	growth inhibition [6]
COc1ccc(C)cc1S(=O)(=O)c1ccc(Cl)cc1[N+](=O)[O-]	-2.55%	-11.1%	2%	-12.7%	2.25%	-25.1%
O=[N+]([O-])c1ccn(Cc2ccccc2)c1	-6.25%	2.95%	5.65%	-41.5%	-14.2%	9.5%
CCN1C(=O)C(=O)C(c2ccccc2)(c2ccccc2)C1=O	-6.3%	-3.65%	-4.65%	-21.6%	2.9%	46.9%
CSc1ccc2c(c1)N(CCCN(C)C)c1ccccc1S2	-15%	-4.15%	-1.05%	-13.8%	44.5%	33.5%
Cc1ccc(NC(=O)CC/C(CC(=O)c2ccc(F)cc2)=N\NC(=O)C(=O)NN)cc1C	-11.3%	-5.2%	-9.55%	-3.3%	-1.7%	-1.25%
Cn1c2c(c3ccccc31)CCN(CCCCN1CCN(c3ccccc3)CC1)C2=O	3.8%	-17.5%	-36%	3.55%	-11.2%	-7.35%
N#CC1C(c2ccc(Cl)cc2)C(C(N)=O)C(=O)NC1(O)c1ccccc1 (stereo unspecified)	-1.45%	-5.4%	8.45%	8.95%	4.15%	15.6%
CC(=O)OCCc1cc2ccccc2oc1=O	-9.05%	23.9%	-16.8%	8.6%	12.2%	9.25%
C=C(Br)CNC(=O)CCC(=O)NCC(=C)Br	-27.5%	-11.8%	-3.35%	-5.9%	-21.4%	-57.7%
O=C(O)CC(O)(c1ccccc1)c1ccccc1	0.05%	-1.7%	-5.05%	-7.9%	1.4%	0%
Cc1cc2nc3c4ccccc4scc-3c2cc1C	99% (active)	99.3% (active)	99.3% (active)	99% (active)	99.1% (active)	98% (active)
N#CCCC1(CCC#N)CCCC(CCC#N)(CCC#N)C1=O	2%	7.6%	2.15%	-51.5%	16.8%	11.2%
O=C(Nc1ccc([N+](=O)[O-])cc1C(=O)O)c1ccc([N+](=O)[O-])cc1	37.8%	-3.6%	0.1%	18.5%	-22.3%	2%
O=[N+]([O-])c1ccc(N2N=NC(c3ccccc3)C2(c2ccccc2)N2CCOCC2)cc1 (stereo unspecified)	29.6%	-0.9%	28.4%	16.7%	0.95%	14.6%
CC1=C(CCC(=O)O)c2cc3nc(cc4[nH]c(cc5[nH]c(cc1n2)c(C)c5C1CC1C(=O)O)c(C)c4C1CC1C(=O)O)C(C)=C3CCC(=O)O (stereo unspecified)	0.35%	22.4%	30.3%	-0.6%	13.2%	25.1%
[N-]=[N+]=Nc1cccc(-c2n[nH]c(Cl)cc2=O)c1	-19.9%	-11.6%	-38.6%	3.1%	-10.9%	-34%
Cc1no[n+]([O-])c1/C=N/NS(=O)(=O)c1ccccc1	2.25%	-17.6%	-12.9%	-6.05%	-2.7%	-23.1%
c1ccc2nc(CCC3CCCCN3)ccc2c1 (stereo unspecified)	7.2%	7.5%	-9.7%	-14.2%	-2.1%	17.1%
O=S1(=O)C(c2ccccc2)=C1c1ccccc1	-6.95%	6.55%	8.6%	24.6%	-11.7%	17.6%
O=C(O)C1C2OC3C(OC(=O)C31)C2Br (stereo unspecified)	-9.6% and 3.1%	6.75% and -15.9%	-8.9% and 2.25%	6.4% and -34.2%	-2.35% and 1.3%	-4.65% and 25.3%
CC(=O)Nc1cc(Cl)ccc1[N+](=O)[O-]	8.95%	9.35%	27.9%	1.25%	17.4%	5.95%

Structure (SMILES)	growth inhibition [1]	growth inhibition [2]	growth inhibition [3]	growth inhibition [4]	growth inhibition [5]	growth inhibition [6]
CCOc1cccc(OCC)c1	23.1%	27.1%	-7.4%	-2.05%	1.4%	13.9%
CCOC(=O)N/N=C/c1ccccc1C	-9.05%	-3.15%	-6.9%	25.2%	-3.5%	-15.4%
CCCCCCCCCCCC(=O)CCCCCCCCCCCC(=O)OC	2.15%	15.4%	17.1%	14.2%	45%	-2.35%
CSC(C1c2ccccc2N(c2ccc(C)cc2)c2[nH]c(=O)n(C)c(=O)c21)S(=O)(=O)c1ccc(C)cc1 (stereo unspecified)	23.1%	0%	-21.8%	-29%	0.15%	16.6%
O=NC1C(Br)C2CC1C1C(Br)C(Br)CC21 (stereo unspecified)	4.45%	5.95%	13.3%	0.15%	-1.2%	6.7%
O=C(Nc1ccc(F)cc1)N1CCOCC1	1.65%	-25%	4.3%	9.6%	6.8%	-9.4%
O=C(O)c1ccc(NCn2c(=S)sc3ccccc32)cc1	6.45%	3%	52%	26.9%	11.8%	11.1%
Cc1[nH]nc2c1C(=O)C=C(N(CCO)c1ccccc1)C2=O	-24.6%	5.35%	2.25%	11.2%	-11.9%	-6.55%
CC(Oc1ccccc1)C(=O)NC(=S)Nc1cccc2ccccc12 (stereo unspecified)	-10.2%	-3.5%	-3.35%	-19.6%	20.9%	4.85%
O=C(O)/C=C1\NC(=O)NC1=O	16.1%	-5.1%	11.8%	6.1%	5.75%	33%
CN1C(C)(C)CC(=O)C(Br)C1(C)C (stereo unspecified)	-37.8%	-45%	-33.8%	-6.2%	-6.75%	-29.4%
Cc1nnc(N/N=C(/C(=O)C(C#N)c2ccc(Cl)cc2)C(C#N)c2ccc(Cl)cc2)n1N (stereo unspecified)	-9.3%	19.6%	3.85%	16.6%	12%	7.4%
Cn1c(O)c(N=NC(=O)Cc2c[nH]c3ccccc23)c2ccccc21	-6.95%	-3.75%	4.8%	-7.05%	-2.2%	-19.1%
Cc1ccc(S(=O)(=O)n2cc(C#N)c(C#N)c2)cc1	-10.8%	2.25%	10.8%	-28.6%	16.3%	7.15%
CC(=O)OC/C(=C/C#N)C1CCC2C3CC=C4CC(OC(C)=O)CCC4(C)C3CCC12C (stereo unspecified)	15.6%	-1.25%	-3.75%	-12.8%	-2.15%	8.65%
O=C(C/C(CCC(=O)N(Cc1ccccc1)Cc1ccccc1)=N/Nc1ccc([N+](=O)[O-])cc1[N+](=O)[O-])c1ccccc1	42.9%	29.9%	60%	41.6%	1.05%	61.8%
C=CCSC[C@H](NC(=O)COc1ccccc1)C(=O)NC(C(=O)OCc1ccc([N+](=O)[O-])cc1)=C(C)C	45.8%	26.6%	24.6%	31.1%	39.4%	14.4%
N=c1oc2ccc(Cl)cc2cc1C(=O)Nc1ccccc1	32.2%	32.7%	-10.6%	14.1%	15.6%	-35%
CCOC(=O)C(Sc1ccc(C)cc1)C(Sc1ccc(C)cc1)C(=O)OCC (stereo unspecified)	0.6%	-6.6%	11.2%	-17.3%	-0.3%	-0.75%
O=c1c2ccccc2c(=O)n2n1-c1cccc(c1)CSSCc1cccc-2c1	-16.9%	2.7%	-10.6%	-3.45%	0.2%	-12.8%
